Shown are actives, neighbours in structure and some others; about 2.5% of the full set was active somewhere.
Cruzain noTriton: blocks cruzain activity in detergent-free assay; 200,000 tested, 2.3% active; P25779; Potency, µM, for the others: max response, negative = inhibition, hits mostly inhibitors; AID 1476; purified cruzain, Z-FR-AMC fluorescence, no detergent;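 also: plate controls were enzyme without inhibitor for no effect and buffer without enzyme for full effect; nearly all actives have a fitted effect of over 40% in size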
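Purified cruzain at 1.5 nM, pre-incubated 15 min with compound at room temperature in 100 mM sodium acetate pH 5.5, 5 mM DTT, 0.00005% Triton X-100. Reaction started with 2 uM Z-FR-AMC; AMC fluorescence increase over 60 s gives rate.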
Cruzain inh Det: blocks cruzain activity in presence of Triton detergent | 200,000 tested, 0.43% active | purified cruzain, Z-FR-AMC fluorescence, 0.01% Triton | P25779 | Potency, µM, without a hit: max response, negative = inhibition, most hits filed as inhibitors;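 also: plate controls were neutral wells for no effect and buffer without enzyme for full effect; nearly all actives have a fitted effect of over 40% in size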
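15 min RT preincubation of 1.5 nM cruzain with compound, then 2 uM Z-FR-AMC added; kinetic AMC fluorescence, 60 s delta. Triton X-100 0.01%, pH 5.5.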
Papain inh: blocks papain protease activity, flagging nonselective cruzain hits; Potency, µM, without a hit: max response, negative = inhibition, hits mostly inhibitors; shares compounds with Cruzain inh Det; purified papain, Z-FR-AMC fluorescence cleavage; 410 tested, 41% active;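 also: 0% = no-compound wells and -100% = no-enzyme wells; nearly all actives have a fitted effect of over 35% in size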
Target sequence (P00784 whole entry, looked up): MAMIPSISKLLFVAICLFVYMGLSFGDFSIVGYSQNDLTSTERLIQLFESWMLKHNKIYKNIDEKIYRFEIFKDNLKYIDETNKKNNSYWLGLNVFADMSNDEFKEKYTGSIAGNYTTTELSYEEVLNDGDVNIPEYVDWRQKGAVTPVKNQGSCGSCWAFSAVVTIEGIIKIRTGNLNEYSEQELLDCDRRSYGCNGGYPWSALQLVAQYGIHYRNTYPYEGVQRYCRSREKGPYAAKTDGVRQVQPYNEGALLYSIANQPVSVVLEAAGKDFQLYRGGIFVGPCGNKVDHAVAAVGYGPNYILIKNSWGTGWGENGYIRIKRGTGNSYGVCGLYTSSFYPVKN
* hit, by the source's call; u = inconclusive; x = no result shown. Calls follow the shape of the dose curve; as a rule, active = well fitted curve in the direction sought with a large enough effect; inconclusive = small, poorly fitted or top-dose-only effect, or another doubt; inactive = no such curve, though single readings can be large; an effect the other way counts as inactive or inconclusive. Potency is read from the fitted curve at half-maximal effect.

SMILES	Cruzain noTriton	Cruzain inh Det	Papain inh
COc1ccc(C2CC(=O)Nc3c2c(=O)n(C)c2nc4ccccc4n32)cc1 (stereo unspecified)	4%	-2%	x
COc1ccc(C(=O)N2CCC(c3c[nH]c4ccccc34)(c3c[nH]c4ccccc34)CC2)cc1	-15%	-3%	x
Cc1ccc(CNC(=O)C(C)n2nc(C)n3c(cc4sccc43)c2=O)cc1 (stereo unspecified)	0%	0%	x
O=C(Nc1ccc(-c2nc3ccccc3o2)c(O)c1)c1cc(Cl)ccc1Cl	12%	0%	x
CN(C)c1nc(C#N)nc(N(C)C)n1	x	x	11µM*
CC(NC(=O)CSc1n[nH]c(-c2ccccc2Cl)n1)c1nc2ccccc2[nH]1 (stereo unspecified)	0%	1%	x
CCCNc1nc(C#N)nc(Nc2ccccc2)n1	x	x	1µM*
CN(C)c1ccc(-c2nc(-c3ccncc3)no2)cc1[N+](=O)[O-]	-6%	-2%	x
CC(C)Nc1nc(C#N)nc(Nc2ccccc2)n1	x	x	2.2µM*
CCCCc1ccc(NC(=O)COc2ccc(C(=O)Nc3ccccc3OC)cc2)cc1	-10%	-6%	x
O=C(NCc1ccco1)c1ccc2c(c1)N(Cc1ccc(F)cc1)C(=O)c1ccccc1S2(=O)=O	-21%	-2%	x
C=CCN(CC=C)S(=O)(=O)c1ccc(NC(=S)NC(=O)c2ccco2)cc1	4%	-3%	x
Brc1ccc(-c2ccc(/C=N/Nc3nncc(-c4ccccc4)n3)o2)cc1	-6%	5%	x
CCCc1cnc2c(c1SCc1cccc(F)c1)c(=O)n(C)c(=O)n2C	-2%	0%	x
C=CCn1c(SCC(=O)Nc2cc3oc4ccccc4c3cc2OC)nnc1-c1cnccn1	u	0%	4%
NC(N)=NC(N)=Nc1ccccc1 (tested in a mixture with another compound)	4%	1%	x
COc1ccccc1OCCCn1c(CCNC(=O)C2CCCCC2)nc2ccccc21	x	x	28µM*
CCC(C(=O)NC1CCCCC1)n1c(SCc2ccc(F)cc2)nc2ccncc21 (stereo unspecified)	0%	13µM*	-15%
CC(C)c1ccc2oc(-c3cc(NC(=O)c4cccnc4)ccc3Cl)nc2c1	u	-10%	x
Cc1ccc2[nH]c(=O)c(CN(Cc3ccccc3)Cc3nnnn3Cc3ccccc3)cc2c1	x	x	-8%
OCCN(CCO)c1ccc(C(c2ccccc2Cl)c2ccc(N(CCO)CCO)cc2Cl)c(Cl)c1	u	-9%	-5%
CC(=O)c1cccc(NS(=O)(=O)c2ccc(N/C=C\C(=O)c3ccc(C)cc3)cc2)c1	-4%	4%	x
COc1ccc(Cl)cc1NC(=O)CN1C(=O)CSc2ccc(S(=O)(=O)N3CCCC3)cc21	-9%	2%	x
CCCc1ccc(-c2cc(C(=O)NCCc3ccc(S(N)(=O)=O)cc3)c3ccccc3n2)cc1	3%	-16%	x
COc1cccc(C(=O)NCC(=O)N/N=C/c2cccc(OC(=O)c3ccc([N+](=O)[O-])cc3)c2)c1	u	-19%	x
SMILES	Cruzain noTriton	Cruzain inh Det	Papain inh
CC(C)C(=O)OC1=CN(Cc2ccccc2)S(=O)(=O)c2ccccc21	-14%	-7%	x
O=C(c1ccc(Cn2c(=O)[nH]c3ccccc3c2=O)cc1)N1CCN(c2ccc(F)cc2)CC1	20%	-6%	x
CCOC(=O)c1sc(NC(=O)CSc2nnnn2-c2ccc(C)cc2)c(C(=O)OCC)c1C	-29%	1%	x
NCC1O[C@@H](O[C@@H]2C(O)[C@H](O[C@H]3OC(CO)C(O)C(N)C3O)[C@@H](N)C[C@H]2N)C(N)C(O)C1O (stereo partly specified)	1%	3%	x
O=c1c2cc3c(cc2nc2sc(Nc4cccc([N+](=O)[O-])c4)nn12)OCO3	9%	-2%	x
CCCCN(C)C(=O)Cn1c(SCC(=O)Nc2ccc(C)c(C)c2)nc2ccccc21	u	0%	x
Cc1ccccc1NC(=O)CSc1nnc(-c2ccco2)c(-c2ccco2)n1	3.2µM*	25µM*	14µM*
O=C(CSc1nnc(COc2ccc(Cl)cc2)o1)N1CCN(c2ccccc2)CC1	-2%	-8%	x
CCOC(=O)Nc1cc(C)ccc1OC	-12%	8%	x
CCCn1c(SCC(=O)c2cc(C)n(-c3ccc4c(c3)OCO4)c2C)n[nH]c1=O	u	-6%	x
COc1ccc(S(=O)(=O)N(C)c2ccc(OCC(=O)Nc3cc(C)on3)cc2)cc1	-7%	-1%	x
COc1ccc(Oc2coc3cc(OC(=O)c4cccs4)ccc3c2=O)cc1	-27%	-1%	x
N#Cc1nc(-c2cccs2)oc1N1CCOCC1	u	25µM*	16µM*
O=C(CCc1cn(Cc2ccc(F)cc2)c2ccccc12)NCCc1ccc(Cl)cc1	-26%	-6%	x
S=C(NC1CCCCC1)N(CCc1nc2ccccc2[nH]1)C1CCCC1	11%	13µM*	7%
CC1=C(C(=O)Nc2ccc(C)cc2C)C(C(C)C)n2nc(SCc3ccccc3Cl)nc2N1 (stereo unspecified)	14%	-2%	x
Cc1cccc(C)c1OCCn1c(CCNC(=O)C2CCCCC2)nc2ccccc21	5%	3.5µM*	-26%
N#Cc1cccc(NC(=O)c2ccc3c(c2)N(Cc2cccc(Cl)c2)C(=O)c2ccccc2S3(=O)=O)c1	6.3µM*	-3%	x
Cc1onc(-c2c(F)cccc2Cl)c1C(=O)Nc1sc2c(c1C(N)=O)CCC2	u	-15%	x
Cc1ccc(C)c(OCCn2c(CCNC(=O)C3CCCCC3)nc3ccccc32)c1	1%	1.3µM*	4%
COC(=O)c1ccc(/C=C(\C#N)c2nc3ccccc3s2)cc1	12%	3%	x
CCOC(=O)C(NC(=O)CCC(=O)Nc1ccc(S(N)(=O)=O)cc1)C(O)c1ccccc1 (stereo unspecified)	9%	0%	x
CC1CCN(c2[nH]c(=S)c(C#N)c3c2CCCC3)CC1	-21%	3%	x
CC(C)Nc1nc(C#N)nc(NC(C)C)n1	16µM*	11µM*	5µM*
Cn1c(=O)c2c(SCC(=O)Nc3ccccc3C(F)(F)F)nc(C3CCCC3)nc2n(C)c1=O	8%	2%	x
SMILES	Cruzain noTriton	Cruzain inh Det	Papain inh
CCC(Sc1ncccc1C(=O)Oc1ccccc1Cl)C(=O)Nc1ccccc1OC (stereo unspecified)	u	1%	x
CNc1nc(C#N)nc(Nc2ccccc2)n1	x	x	2.2µM*
COc1ccc(-c2cc3ccccc3oc2=O)cc1NC(=O)c1ccc([N+](=O)[O-])o1	-22%	-4%	x
Cc1ccc(CSCCNC(=O)C2CCN(S(=O)(=O)Cc3ccccc3)CC2)cc1	-16%	1%	x
O=C(CCN1C(=O)/C(=C/C=C/c2ccccc2)SC1=S)Nc1nccs1	3.2µM*	-1%	-6%
COc1cccc(-c2nnc(SCC(=O)N(C)c3ccccc3)o2)c1	1%	-2%	x
CC1CN(c2oc(-c3cccs3)nc2C#N)CC(C)O1 (stereo unspecified)	u	28µM*	20µM*
CCOC(=O)c1sc2ccccc2c1S(=O)(=O)N1CCN(c2ccccc2F)CC1	-27%	-4%	x
CSc1nc(N)nc(SCC(=O)C23CC4CC(CC(C4)C2)C3)c1C#N	-16%	-4%	x
CCc1noc(-c2ccc(NC(C)c3ccccc3)c([N+](=O)[O-])c2)n1 (stereo unspecified)	21%	-3%	x
O=C1CS(=O)(=O)C2(C(=O)N(Cc3ccc(F)cc3)c3ccccc32)N1c1cccc(C(F)(F)F)c1 (stereo unspecified)	u	-7%	x
